Measurements from PubChem BioAssay (NCATS).
Values joined by “and” are separate entries in the source; they are usually repeats but may differ in a detail not shown here. Equal entries are not always repeated. Inconclusive results are not listed. Some structures have more than one record in an assay (separate samples or runs), and their calls can disagree. Active and inactive are the calls of the source. Unless noted, calls follow the shape of the dose curve; as a rule, active = well fitted curve in the direction sought with a large enough effect; inconclusive = small, poorly fitted or top-dose-only effect, or another doubt; inactive = no such curve, though single readings can be large; an effect the other way counts as inactive or inconclusive.

Tests used:
[1] = qHTS assay to identify small molecule inhibitors of chordoma cells - UCH-1 (AID 1259355); also: nearly all actives have a fitted effect of over 55% in size; also: potency is read from the fitted curve at half-maximal effect; series mostly up to about 46 µM
Procedure, shortened: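 A 48hr growth-inhibition format: each drug tested at 15 concentrations together with added auranofin, camptothecin, doxorubicin, rubitecan and topotecan, with cell viability quantified as CellTiter-Glo luminescence.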

[2] = Natriuretic polypeptide receptor (hNpr1) antagonism - Pilot counterscreen GloSensor control cell line (AID 1347045; calls by dose curve; also: series mostly up to about 38 µM)
Procedure, shortened: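 Cells were first seeded and incubated overnight at 37C, then loaded with 2% GloSensor substrate for 2 h. Compounds were added for 30 min at room temperature, followed by a baseline read, 50 uM SNP and a final read after 20 min.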

[3] = biological target: Atrial natriuretic peptide receptor 1 (Homo sapiens) (UniProt P16066); test: Natriuretic polypeptide receptor (hNpr1) antagonism - Pilot screen (AID 1347049; calls by dose curve;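 also: HEK293 cells with hNpr1 and GloSensor cGMP luciferase stimulated by 0.1 nM hNppA; agonist-evoked cGMP luminescence read 20 min after hNppA addition; series mostly up to about 58 µM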)
Sequence of Atrial natriuretic peptide receptor 1 (Homo sapiens) (P16066 whole entry, looked up): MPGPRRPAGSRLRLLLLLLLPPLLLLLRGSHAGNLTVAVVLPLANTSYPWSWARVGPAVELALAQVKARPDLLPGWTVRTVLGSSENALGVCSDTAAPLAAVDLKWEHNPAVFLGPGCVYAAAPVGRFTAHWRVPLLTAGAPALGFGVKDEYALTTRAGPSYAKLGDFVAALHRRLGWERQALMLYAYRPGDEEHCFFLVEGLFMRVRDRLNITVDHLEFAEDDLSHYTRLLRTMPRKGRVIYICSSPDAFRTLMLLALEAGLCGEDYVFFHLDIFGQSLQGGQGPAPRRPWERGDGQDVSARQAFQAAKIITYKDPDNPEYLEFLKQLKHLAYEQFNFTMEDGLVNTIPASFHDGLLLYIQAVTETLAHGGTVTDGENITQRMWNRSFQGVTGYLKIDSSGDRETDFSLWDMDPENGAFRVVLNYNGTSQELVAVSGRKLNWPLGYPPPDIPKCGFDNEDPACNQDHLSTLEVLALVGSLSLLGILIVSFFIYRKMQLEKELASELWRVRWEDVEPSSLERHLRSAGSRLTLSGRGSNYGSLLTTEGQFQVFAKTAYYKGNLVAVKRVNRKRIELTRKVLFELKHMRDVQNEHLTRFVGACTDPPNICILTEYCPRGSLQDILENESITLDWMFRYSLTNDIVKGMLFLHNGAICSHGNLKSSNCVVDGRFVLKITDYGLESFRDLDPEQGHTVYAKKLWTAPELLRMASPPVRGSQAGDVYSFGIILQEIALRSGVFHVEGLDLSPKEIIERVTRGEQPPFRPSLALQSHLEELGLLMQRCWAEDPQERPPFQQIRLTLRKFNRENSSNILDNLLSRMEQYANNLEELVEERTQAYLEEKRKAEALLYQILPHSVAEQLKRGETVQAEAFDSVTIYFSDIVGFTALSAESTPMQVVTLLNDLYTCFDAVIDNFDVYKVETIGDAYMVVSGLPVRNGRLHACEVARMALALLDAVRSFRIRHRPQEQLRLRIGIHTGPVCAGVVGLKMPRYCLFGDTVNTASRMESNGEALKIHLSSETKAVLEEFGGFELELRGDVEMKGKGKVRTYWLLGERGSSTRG
Procedure, shortened: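 Cells expressing receptor plus cGMP biosensor are seeded and incubated overnight at 37C, then loaded with GloSensor reagent (2% final) at room temperature for 2 h. Library compounds go on for 30 min. A pre-read precedes agonist (hNppA, 0.1 nM final) and a 20-min readout.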

[4] = biological target: Atrial natriuretic peptide receptor 2 (Homo sapiens) (UniProt P20594); test: Natriuretic polypeptide receptor (hNpr2) antagonism - Pilot subtype selectivity assay (AID 1347050; calls by dose curve)
Sequence of Atrial natriuretic peptide receptor 2 (Homo sapiens) (P20594 whole entry, looked up): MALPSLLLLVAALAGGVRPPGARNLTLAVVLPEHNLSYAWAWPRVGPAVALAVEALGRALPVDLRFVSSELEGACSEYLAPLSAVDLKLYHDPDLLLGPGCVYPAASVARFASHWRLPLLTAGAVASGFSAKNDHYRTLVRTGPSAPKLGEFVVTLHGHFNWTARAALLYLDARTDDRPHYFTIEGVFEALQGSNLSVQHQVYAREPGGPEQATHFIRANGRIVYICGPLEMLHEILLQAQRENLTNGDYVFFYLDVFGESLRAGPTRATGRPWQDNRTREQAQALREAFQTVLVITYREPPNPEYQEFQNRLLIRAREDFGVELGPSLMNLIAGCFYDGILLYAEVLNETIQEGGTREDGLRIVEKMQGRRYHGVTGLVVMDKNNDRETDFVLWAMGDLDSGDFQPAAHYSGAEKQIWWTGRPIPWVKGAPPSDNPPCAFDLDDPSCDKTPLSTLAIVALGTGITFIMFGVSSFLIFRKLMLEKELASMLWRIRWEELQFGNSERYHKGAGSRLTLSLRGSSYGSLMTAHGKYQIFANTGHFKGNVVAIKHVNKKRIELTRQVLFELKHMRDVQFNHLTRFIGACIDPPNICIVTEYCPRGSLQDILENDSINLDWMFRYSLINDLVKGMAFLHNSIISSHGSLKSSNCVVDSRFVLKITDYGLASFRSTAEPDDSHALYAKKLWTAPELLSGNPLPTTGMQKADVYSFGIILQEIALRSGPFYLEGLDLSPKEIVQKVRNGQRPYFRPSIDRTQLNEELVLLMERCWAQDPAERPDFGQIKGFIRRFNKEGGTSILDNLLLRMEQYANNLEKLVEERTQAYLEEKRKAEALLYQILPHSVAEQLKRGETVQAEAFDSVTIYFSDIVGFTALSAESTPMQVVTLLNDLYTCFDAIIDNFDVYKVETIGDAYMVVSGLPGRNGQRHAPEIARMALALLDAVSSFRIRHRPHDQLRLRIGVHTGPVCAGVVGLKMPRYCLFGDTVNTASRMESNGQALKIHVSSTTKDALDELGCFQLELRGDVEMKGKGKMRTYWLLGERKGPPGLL
Procedure, shortened: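 Read-out: GloSensor luminescence (CCD imager), baseline vs post-stimulation. HEK293 cells expressing hNpr2; compounds pre-incubated 30-50 min at ambient temperature; hNppC 1 nM final, 20 min.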

[5] = NS1 protein of Zika virus - qHTS assay to identify small molecule inhibitors in human HEK 293 cells (AID 1347053); also: nearly all actives have a fitted effect of over 55% in size; also: potency is read from the fitted curve at half-maximal effect
Procedure, shortened: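 TR-FRET signal from two anti-ZIKV NS1 antibodies quantified NS1 in HEK 293 cells 24 h after MR766 infection at MOI = 0.5; compounds were added 1 h before virus. Uninfected cells and infected cells defined the NS1 normalization range.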

[6] = biological target: T1, Tyrosine-protein phosphatase non-receptor type substrate 1 (Homo sapiens) + Leukocyte surface antigen CD47 (Homo sapiens) (UniProt P78324+Q08722); test: CD47-SIRPalpha protein protein interaction - LANCE assay qHTS validation (AID 1347057; active = well fitted curve in the direction sought with a large enough effect in the signal ratio, with a control signal flat, not every such curve was filed as active; the % refers to the signal ratio; also: series mostly up to about 38 µM)
T1 sequence (P78324 whole entry, looked up, the tested form may be a part): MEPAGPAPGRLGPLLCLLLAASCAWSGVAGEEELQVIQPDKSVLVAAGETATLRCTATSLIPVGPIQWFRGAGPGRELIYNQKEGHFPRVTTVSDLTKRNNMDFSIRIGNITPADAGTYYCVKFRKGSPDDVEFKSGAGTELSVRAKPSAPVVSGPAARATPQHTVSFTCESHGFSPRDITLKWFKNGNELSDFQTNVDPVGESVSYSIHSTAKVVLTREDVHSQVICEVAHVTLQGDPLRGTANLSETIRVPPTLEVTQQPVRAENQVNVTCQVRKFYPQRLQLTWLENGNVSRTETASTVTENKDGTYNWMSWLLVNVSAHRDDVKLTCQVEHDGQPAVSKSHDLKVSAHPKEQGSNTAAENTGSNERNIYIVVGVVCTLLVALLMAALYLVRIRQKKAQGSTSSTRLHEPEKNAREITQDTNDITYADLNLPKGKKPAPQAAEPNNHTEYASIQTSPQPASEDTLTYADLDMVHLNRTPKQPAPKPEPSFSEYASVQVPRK
T1 sequence (Q08722 whole entry, looked up, the tested form may be a part): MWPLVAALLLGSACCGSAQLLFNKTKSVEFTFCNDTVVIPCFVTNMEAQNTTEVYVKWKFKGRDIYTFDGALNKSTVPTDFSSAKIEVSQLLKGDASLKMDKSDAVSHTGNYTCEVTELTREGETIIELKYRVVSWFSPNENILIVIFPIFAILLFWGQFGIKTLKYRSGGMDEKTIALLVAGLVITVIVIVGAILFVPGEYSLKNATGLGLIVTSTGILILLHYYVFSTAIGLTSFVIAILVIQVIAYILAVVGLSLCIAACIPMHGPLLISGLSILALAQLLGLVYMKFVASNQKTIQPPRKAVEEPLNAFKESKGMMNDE
Procedure, shortened: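 Inhibition of soluble CD47/SIRPalpha ectodomain association by titrated compounds, measured as 665/615 nm time-resolved FRET ratio after sequential 30 min room-temperature incubations.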

[7] = biological target: Parathyroid hormone/parathyroid hormone-related peptide receptor (Homo sapiens) (UniProt Q03431); test: qHTS for PTHR1 Agonists: Optimization Screen against the NCGC LOPAC library (AID 1347079);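 also: GloSensor cAMP luminescence in HEK-293 GP2 cells expressing human PTHR1 with IBMX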
Sequence of Parathyroid hormone/parathyroid hormone-related peptide receptor (Homo sapiens) (Q03431 whole entry, looked up): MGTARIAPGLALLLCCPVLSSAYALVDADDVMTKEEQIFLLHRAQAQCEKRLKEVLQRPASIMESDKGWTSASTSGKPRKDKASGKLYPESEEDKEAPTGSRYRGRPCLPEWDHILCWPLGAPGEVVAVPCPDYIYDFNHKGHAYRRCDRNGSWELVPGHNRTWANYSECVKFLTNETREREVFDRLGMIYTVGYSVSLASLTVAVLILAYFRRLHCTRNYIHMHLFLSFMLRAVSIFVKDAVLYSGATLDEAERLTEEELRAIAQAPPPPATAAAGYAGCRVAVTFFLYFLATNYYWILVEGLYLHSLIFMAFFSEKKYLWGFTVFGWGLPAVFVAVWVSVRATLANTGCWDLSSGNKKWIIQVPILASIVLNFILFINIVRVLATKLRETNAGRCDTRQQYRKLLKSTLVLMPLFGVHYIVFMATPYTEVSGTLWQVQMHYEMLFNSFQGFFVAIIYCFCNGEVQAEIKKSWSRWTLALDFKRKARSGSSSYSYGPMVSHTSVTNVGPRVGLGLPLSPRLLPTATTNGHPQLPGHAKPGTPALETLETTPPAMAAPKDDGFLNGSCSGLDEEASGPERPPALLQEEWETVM
Procedure, shortened: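 HEK-293 GP2 cells, PTHR1 + GloSensor cAMP; 3000 cells/well, o/n. Luciferin + IBMX 0.5mM each (stock), 1 hr 37C. Cpd titration, 1 hr 37C. Lum after 15 min RT. Ctrl M-PTH(1-15) top 10uM.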

[8] = qHTS for Inhibitors of the Functional Ribonucleoprotein Complex (vRNP) of Lassa (LASV) Arenavirus: LASV Primary Screen - GLuc reporter signal (AID 1347082; calls by dose curve; tested in HEK293 reporter line; also: nearly all actives have a fitted effect of over 60% in size; also: potency is read from the fitted curve at half-maximal effect)
[9] = qHTS for Inhibitors of the Functional Ribonucleoprotein Complex (vRNP) of Lassa (LASV) Arenavirus: Viability assay - alamar blue signal for LASV Primary Screen (AID 1347083; calls by dose curve; tested in HEK293 reporter line; also: nearly all actives have a fitted effect of over 80% in size; also: potency is read from the fitted curve at half-maximal effect)
[10] = qHTS for Inhibitors of the Functional Ribonucleoprotein Complex (vRNP) of Lymphocytic Choriomeningitis Arenaviruses (LCMV): Viability assay - alamar blue signal for LCMV Primary Screen (AID 1347085; calls by dose curve; tested in HEK293 reporter line; also: nearly all actives have a fitted effect of over 80% in size; also: potency is read from the fitted curve at half-maximal effect)
[11] = biological target: Nucleoprotein (Lymphocytic choriomeningitis virus (strain Armstrong)) (UniProt P09992); test: qHTS for Inhibitors of the Functional Ribonucleoprotein Complex (vRNP) of Lymphocytic Choriomeningitis Arenaviruses (LCMV): LCMV Primary Screen - GLuc reporter signal (AID 1347086; calls by dose curve; also: series mostly up to about 57 µM; nearly all actives have a fitted effect of over 70% in size)
Sequence of Nucleoprotein (Lymphocytic choriomeningitis virus (strain Armstrong)) (P09992 whole entry, looked up): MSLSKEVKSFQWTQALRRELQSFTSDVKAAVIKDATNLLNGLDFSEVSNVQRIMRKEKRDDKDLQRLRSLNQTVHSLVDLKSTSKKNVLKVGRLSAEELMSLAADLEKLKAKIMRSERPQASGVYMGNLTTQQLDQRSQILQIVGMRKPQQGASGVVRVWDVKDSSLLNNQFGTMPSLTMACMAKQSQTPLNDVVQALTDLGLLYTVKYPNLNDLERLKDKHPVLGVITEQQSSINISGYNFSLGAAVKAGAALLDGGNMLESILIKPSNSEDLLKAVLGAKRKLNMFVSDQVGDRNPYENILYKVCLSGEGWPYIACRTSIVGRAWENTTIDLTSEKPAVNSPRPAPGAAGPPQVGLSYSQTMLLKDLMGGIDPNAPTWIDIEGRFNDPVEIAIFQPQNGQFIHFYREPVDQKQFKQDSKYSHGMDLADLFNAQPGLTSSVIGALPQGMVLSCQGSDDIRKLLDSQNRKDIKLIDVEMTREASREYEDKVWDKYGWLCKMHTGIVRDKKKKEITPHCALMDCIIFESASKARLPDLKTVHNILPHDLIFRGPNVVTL

[12] = P-glycoprotein substrates identified in KB-8-5-11 adenocarcinoma cell line, qHTS therapeutic library screen (AID 1346987); also: nearly all actives have a fitted effect of over 65% in size; also: potency is read from the fitted curve at half-maximal effect
Procedure, shortened: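 Luminescence from CellTiter-Glo, read 5 min after addition, quantified survival of KB-8-5-11 (P-gp-overexpressing) cells exposed to compounds for 72 h. AC50 was derived from concentration-response curves.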

[13] = biological target: T1, Tyrosine-protein phosphatase non-receptor type substrate 1 (Homo sapiens) + Leukocyte surface antigen CD47 (Homo sapiens); test: CD47-SIRPalpha protein protein interaction - HTRF assay qHTS validation (AID 1347058; active = well fitted curve in the direction sought with a large enough effect in the signal ratio, not every such curve was filed as active; the % refers to the signal ratio; also: series mostly up to about 38 µM)
Procedure, shortened: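 Soluble extracellular domains (6His-CD47, Avi-tag-biotinylated SIRPalpha) in PBS pH 7.4 with 0.05% IGEPAL CA-630. Compounds were preincubated 30 min at RT with CD47 and anti-His-Eu, then SIRPalpha and SAV-XL665 were added. TR-FRET 665/615 ratio.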

[14] = Identifying Small Molecule Inhibitors of Pancreatic Cancer Stem Cells (A2780, Spheroid) (AID 1259357); details: Potency: A2780 spheroid viability;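 also: spheroids pre-formed over 14 days in stem cell medium on hydrogel; compound exposure lasted 48 h before the ATP luminescence read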
Procedure, shortened: (§1)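 Luminescent ATP readout (CellTiter-Glo) quantifies surviving cells after a 48 h drug incubation. Normalization uses DMSO wells as no inhibition and media-only wells as full inhibition; bortezomib served as positive control.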

[15] = Identifying Small Molecule Inhibitors of Pancreatic Cancer Stem Cells (Panc1, Spheroid) (AID 1259359);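 also: compound exposure lasted 48 h before reading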
Procedure, shortened: (§2)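 Viability is scored by CellTiter-Glo luminescence 48 h after dosing, expressed as percent activity against vehicle and no-cell references. Spheroid formats rely on cells cultured 14 days in stem cell media beforehand.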

[16] = Identifying Small Molecule Inhibitors of Pancreatic Cancer Stem Cells (SN12C, Spheroid) (AID 1259360); details: Potency: SN12C spheroid viability
Procedure, shortened: as §1

[17] = Identifying Small Molecule Inhibitors of Pancreatic Cancer Stem Cells (A278, Adherent) (AID 1259361);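 also: viability read after 48 h compound exposure; nearly all actives have a fitted effect of over 35% in size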
Procedure, shortened: as §2

[18] = Identifying Small Molecule Inhibitors of Pancreatic Cancer Stem Cells (Panc1, Adherent) (AID 1259362); details: Potency: viability;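 also: compound exposure lasted 48 h before the viability read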
Procedure, shortened: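 Endpoint: ATP-based luminescence, 48 h drug exposure. Bortezomib at 9.2 uM final as full-kill control; DMSO vehicle as negative control; activity normalized between vehicle and cell-free wells.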

[19] = qHTS assay to identify small molecule inhibitors of chordoma cells - UCH-2 (AID 1259356); also: series mostly up to about 46 µM

CN1C[C@H](CNC(=O)OCc2ccccc2)C[C@@H]2c3cccc4c3c(cn4C)C[C@H]21
inactive: Potency [1] | Potency [2] | Potency [3] | Potency [4] | Potency [5] | outcome [6] | outcome [7] | Potency [8] | Potency [9] | Potency [10] | Potency [11]

N#CC(C#N)=Cc1ccc(O)c(O)c1
inactive: Potency [1] | Potency [12] | Potency [2] | Potency [3] | Potency [4] | Potency [5] | outcome [6] | outcome [7] | Potency [8] | Potency [9] | Potency [10] | Potency [11]

CC(C)NCC(O)c1ccccc1Cl (stereo not given)
inactive: Potency [1] | Potency [12] | Potency [5] | Potency [8] | Potency [9] | Potency [10] | Potency [11]

O=C1NCN(c2ccccc2)C12CCN(CC1COc3ccccc3O1)CC2 (stereo not given)
inactive: Potency [1] | Potency [2] | Potency [3] | Potency [4] | Potency [5] | outcome [6] | outcome [13] | outcome [7] | Potency [8] | Potency [9] | Potency [10] | Potency [11]

NP(N)(=O)NC(=O)c1ccc(F)cc1
inactive: Potency [1] | Potency [12] | Potency [5] | Potency [8] | Potency [9] | Potency [10] | Potency [11]

c1ccc2c(c1)OCC(C1=NCCN1)O2 (stereo not given)
inactive: Potency [12] | Potency [4] | outcome [6] | outcome [13] | outcome [7]
active: Potency [1] 31.6 µM | Potency [8] 14.1 µM

Cc1ccc(S(=O)(=O)N[C@@H](CCCCN)C(=O)CCl)cc1
inactive: Potency [1] | Potency [12] | Potency [2] | Potency [3] | Potency [4] | Potency [5] | outcome [6] | outcome [13] | outcome [7] | Potency [8] | Potency [9] | Potency [10] | Potency [11]

CC(C)(C)CC(C)(C)c1ccc(O)cc1
inactive: Potency [1] | Potency [12] | Potency [5] | Potency [8] | Potency [9] | Potency [10] | Potency [11]

Cc1ccc2c(c1)C1CN(C)CCC1N2 (stereo not given)
inactive: Potency [1] | Potency [12] | Potency [5] | Potency [8] | Potency [9] | Potency [10] | Potency [11]

CC1NCCOC1c1ccccc1 (stereo not given)
inactive: Potency [1] | Potency [12] | Potency [5] | Potency [8] | Potency [9] | Potency [10] | Potency [11]

C=CCN1CC[C@]23c4c5ccc(O)c4O[C@H]2C(=O)CC[C@@]3(O)[C@H]1C5
inactive: Potency [1] | Potency [12] | Potency [5] | Potency [8] | Potency [9] | Potency [11]

COc1ccccc1N1CCNCC1
inactive: Potency [1] | Potency [12] | Potency [2] | Potency [3] | Potency [4] | Potency [5] | outcome [6] | outcome [13] | outcome [7] | Potency [8] | Potency [9] | Potency [10] | Potency [11]

Cc1cccc(C)c1NC1=NCCCS1
inactive: Potency [1] | Potency [12] | Potency [2] | Potency [4] | Potency [5] | outcome [6] | outcome [13] | outcome [7] | Potency [8] | Potency [9] | Potency [10] | Potency [11]

O=C(O)c1ccc2[nH]cc(CCCCN3CC=C(c4ccccc4)CC3)c2c1
inactive: Potency [1] | Potency [12] | Potency [5] | Potency [8] | Potency [9] | Potency [10] | Potency [11]

O=c1oc2ccccc2c(O)c1C(CC(O)c1ccc(-c2ccc(Br)cc2)cc1)c1ccccc1 (stereo not given)
inactive: Potency [1] | Potency [12] | Potency [5] | Potency [8] | Potency [9] | Potency [10] | Potency [11]

Cn1c(CCCC(=O)O)nc2cc(N(CCCl)CCCl)ccc21
inactive and 20.9 µM (active): Potency [5]
inactive: Potency [1] | Potency [14] | outcome [15] | Potency [16] | IC50 (viability decrease) [17] | Potency [18] | Potency [12] | outcome [6] | outcome [13] | Potency [8] | Potency [9] | Potency [10] | Potency [11]

CCOC(=O)C1(c2ccccc2)CCN(CCC(C#N)(c2ccccc2)c2ccccc2)CC1
inactive: Potency [1] | Potency [9]
active: Potency [12] 9.2 µM and 15.8 µM

C[C@@H]1O[C@@H](O[C@H]2C[C@@H](O)[C@]3(CO)[C@H]4[C@H](O)C[C@]5(C)[C@@H](C6=CC(=O)OC6)CC[C@]5(O)[C@@H]4CC[C@]3(O)C2)[C@H](O)[C@H](O)[C@H]1O
inactive: Potency [2] | Potency [3] | Potency [4] | outcome [6] | outcome [13] | outcome [7]
13.2 nM (active) and inactive: Potency [5]
active: Potency [1] 158 nM and 63.1 nM | Potency [9] 109 nM and 44.7 nM | Potency [10] 122 nM and 89.1 nM

Nc1ccncc1
inactive: Potency [1] | Potency [12] | Potency [2] | Potency [3] | Potency [4] | Potency [5] | outcome [6] | outcome [13] | outcome [7] | Potency [8] | Potency [9] | Potency [10] | Potency [11]

CCCN1CCC[C@@H]2Cc3nc(N)ncc3C[C@H]21
inactive: Potency [1] | Potency [12] | Potency [2] | Potency [3] | Potency [4] | Potency [5] | outcome [6] | outcome [13] | outcome [7] | Potency [8] | Potency [9] | Potency [10] | Potency [11]

CCCC1CCCCN1 (stereo not given)
inactive: Potency [1] | Potency [12] | Potency [5] | Potency [8] | Potency [9] | Potency [10] | Potency [11]

CCN(CC)C(=O)N[C@@H]1C=C2c3cccc4[nH]cc(c34)C[C@@H]2N(C)C1
inactive: Potency [1] | Potency [19] | Potency [5] | Potency [8] | Potency [9] | Potency [11]

Clc1ccc(CCC(Cn2ccnc2)Sc2c(Cl)cccc2Cl)cc1 (stereo not given)
inactive: Potency [1] | Potency [19] | Potency [8] | Potency [9] | Potency [10] | Potency [11]
active: Potency [5] 14.8 µM

CCN(CC)CCN1C(=O)CN=C(c2ccccc2F)c2cc(Cl)ccc21
inactive: Potency [1] | Potency [19] | Potency [5] | Potency [10] | Potency [11]

C#CCOC(C(=O)OCCN(C)C)(c1ccccc1)c1ccccc1
inactive: Potency [1] | Potency [12] | Potency [5] | Potency [8] | Potency [9] | Potency [10] | Potency [11]
